Data reported in PubChem BioAssay.
Active and inactive are the calls of the source.

How the values were obtained:
[1] = system: Plasmodium falciparum Sir2 (PF13_0152, Sir2A); experiment: Plasmodium falciparum Sir2A binding compounds – biochemical, small-molecule microarray, 635 nm fluorescence, primary screen (AID 1098); details: fluorescence 635 nm, higher = more signal;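 also: score merges spot fluorescence intensity with its signal-to-noise ratio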
[2] = probe aDKK1 binding to arrayed compounds – biochemical, biotinylated probe, 635/667 nm fluorescence, primary screen (AID 1099); details: small-molecule microarray, higher = more signal;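 also: score merges 667nm spot fluorescence with signal to noise across triplicate slides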
[3] = probe aCHRDL2 binding to arrayed compounds – biochemical, biotinylated probe, 635/667 nm fluorescence, primary screen (AID 1100); details: small-molecule microarray, higher = more signal
[4] = change in splice reporter luminescence, either direction, cell-based, HEK293, spliceosome inhibition project, primary screen (AID 1101); details: HEK293 splicing luciferase reporter, 24 h, higher = more signal, called active from +8 up or from −8 down;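 also: HEK293 cells carrying a splicing-competent luciferase reporter gene; test concentration not given here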
[5] = target: Fibroblast growth factor 10 (Homo sapiens) (UniProt O15520); experiment: compounds binding fibroblast growth factor 10 – biochemical, small-molecule microarray, 635 nm fluorescence, primary screen (AID 1102); details: FGF10 binding, fluorescence 635 nm, higher = more signal
[6] = system: glycogen synthase kinase-3 (GSK3A per assay name; protocol says GSK3B); experiment: compounds binding glycogen synthase kinase-3 – biochemical, small-molecule microarray, 635 nm fluorescence, GSK3A, primary screen (AID 1103); details: fluorescence 635 nm, higher = more signal; also: the record names both GSK3A and GSK3B
[7] = target: Epidermal growth factor receptor (Homo sapiens) (UniProt P00533); experiment: compounds binding epidermal growth factor receptor – biochemical, small-molecule microarray, 635 nm fluorescence, primary screen (AID 1104); details: EGFR binding, higher = more signal;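 also: score merges 667 nm emission intensity with spot signal to noise over triplicate slides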
[8] = target: Follistatin-related protein 3 (Homo sapiens) (UniProt O95633); experiment: compounds binding follistatin-related protein 3 – biochemical, small-molecule microarray, 635 nm fluorescence, primary screen (AID 1105); details: FSTL3 binding, higher = more signal;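 also: score merges emission near 667 nm and signal to noise per printed spot across three slides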
[9] = target: Dickkopf-related protein 1 (Homo sapiens) (UniProt O94907); experiment: small molecules binding DKK1 protein – biochemical, small-molecule microarray, 635 nm fluorescence scan, primary screen (AID 1106); details: higher = more signal;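 also: score merges emission near 667 nm with signal to noise over three replicate slides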
[10] = system: Inhibin beta A chain (activin A); experiment: small molecules binding activin A – biochemical, small-molecule microarray, 635 nm fluorescence scan, primary screen (AID 1107); details: INHBA, higher = more signal;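 also: mouse activin A protein probed at 4.33 µg/mL on printed slides; score merges bound-protein fluorescence near 667 nm with spot signal-to-noise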
[11] = system: Human papillomavirus type 1a protein E7 (residues 44-93); experiment: small molecules binding HPV E7 44-93 – biochemical, small-molecule microarray, residues 44-93, 635 nm fluorescence, primary screen (AID 1108); details: fluorescence 635 nm, higher = more signal;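 also: E7 fragment applied at 1 µg/mL in TBST for 1 h at 4 C; score combines spot fluorescence with its signal to noise ratio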
[12] = hepatitis C replication reporter changes, two-sided – Huh7 cells, luciferase reporter, HCV replication inhibitor project, primary screen (AID 1109); details: Huh7 HCV replicon luciferase reporter, 48 h; higher = more signal;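 also: huh7 hepatoma cells harbouring a luciferase neomycin HCV replicon reporter; luciferase luminescence as measure of HCV replicon replication; test concentration not given here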
[13] = target: Left-right determination factor 2 (Homo sapiens) (UniProt O00292); experiment: small molecules binding LEFTY2 protein – biochemical, small-molecule microarray, 635 nm fluorescence scan, primary screen (AID 1110); details: higher = more signal
[14] = target: Calmodulin-1 (Homo sapiens) (UniProt P0DP23); experiment: small molecules binding calmodulin-1 with EGTA – biochemical, small-molecule microarray, Cy5-labelled CALM1, profiling panel (AID 1111); details: Cy5-CALM1 binding fluorescence, higher = more signal;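 also: labelled calmodulin applied in Tris saline Tween buffer holding calcium plus EGTA and DTT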
[15] = target: Calmodulin-1 (Homo sapiens) (UniProt P0DP23); experiment: small molecules binding Ca-loaded calmodulin-1 – biochemical, small-molecule microarray, Cy5-labelled CALM1, plus calcium, artefact control for SMM control-protein annotation, profiling panel (AID 1112); details: Cy5-CALM1 binding fluorescence, higher = more signal;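 also: score merges spot fluorescence with signal to noise from triplicate slides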
[16] = probe aWnt5a binding to arrayed compounds – biochemical, biotinylated probe, 635/667 nm fluorescence, primary screen (AID 1113); details: small-molecule microarray, higher = more signal;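 also: score merges 667 nm fluorescence intensity with signal-to-noise per printed feature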
[17] = probe aShh binding to arrayed compounds – biochemical, biotinylated probe, 635/667 nm fluorescence, primary screen (AID 1114); details: small-molecule microarray, higher = more signal;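 also: probe is biotin-labelled aShh protein from a stem cell growth factor screen; measures binding of labelled protein to compounds printed on the slide; score merges feature fluorescence at 667 nm with signal-to-noise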
[18] = probe aNog binding to arrayed compounds – biochemical, biotinylated probe, 635/667 nm fluorescence, primary screen (AID 1115); details: small-molecule microarray, higher = more signal;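 also: probe is biotinylated aNog protein used at 0.15 µg/mL for 1 h at 4 C; z-score combines 667 nm fluorescence of each spot with its signal to noise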
[19] = target: Torsin-1A-interacting protein 1 (Homo sapiens) (UniProt Q5JTV8); experiment: compound microarray binding of lysate hLAP1 – cell lysate, small-molecule microarray, COS7 lysate, 635/667 nm fluorescence, primary screen (AID 1116); details: 635 nm fluorescence, higher = more signal
[20] = target: Alpha-bungarotoxin (Bungarus multicinctus) (UniProt P60615); experiment: compounds binding labelled alpha-BTX control protein – biochemical, small-molecule microarray, Alexa647 label, 635/667 nm fluorescence, artefact control for SMM control protein annotation, profiling panel (AID 1117); details: alpha-BTX-A647 binding fluorescence, higher = more signal
Sequence of Alpha-bungarotoxin (Bungarus multicinctus) (P60615 whole entry, looked up): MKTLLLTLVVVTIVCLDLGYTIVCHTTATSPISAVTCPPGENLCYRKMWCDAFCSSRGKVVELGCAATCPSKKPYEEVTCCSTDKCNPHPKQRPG

Sequence of Follistatin-related protein 3 (Homo sapiens) (O95633 whole entry, looked up): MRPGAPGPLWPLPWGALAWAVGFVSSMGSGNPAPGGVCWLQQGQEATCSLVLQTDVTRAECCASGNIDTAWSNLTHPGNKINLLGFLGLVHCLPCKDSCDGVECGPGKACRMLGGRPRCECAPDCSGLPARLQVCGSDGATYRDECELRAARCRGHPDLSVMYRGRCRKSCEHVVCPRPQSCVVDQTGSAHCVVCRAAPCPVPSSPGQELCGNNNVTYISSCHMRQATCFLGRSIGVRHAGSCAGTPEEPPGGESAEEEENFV
Sequence of Dickkopf-related protein 1 (Homo sapiens) (O94907 whole entry, looked up): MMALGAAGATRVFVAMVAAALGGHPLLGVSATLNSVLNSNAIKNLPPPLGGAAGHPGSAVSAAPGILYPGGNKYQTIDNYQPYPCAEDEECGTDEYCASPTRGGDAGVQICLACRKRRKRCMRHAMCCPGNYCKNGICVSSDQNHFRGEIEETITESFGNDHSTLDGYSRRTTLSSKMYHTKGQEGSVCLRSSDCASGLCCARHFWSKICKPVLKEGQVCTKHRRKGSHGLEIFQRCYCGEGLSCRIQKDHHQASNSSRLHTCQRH
Sequence of Fibroblast growth factor 10 (Homo sapiens) (O15520 whole entry, looked up): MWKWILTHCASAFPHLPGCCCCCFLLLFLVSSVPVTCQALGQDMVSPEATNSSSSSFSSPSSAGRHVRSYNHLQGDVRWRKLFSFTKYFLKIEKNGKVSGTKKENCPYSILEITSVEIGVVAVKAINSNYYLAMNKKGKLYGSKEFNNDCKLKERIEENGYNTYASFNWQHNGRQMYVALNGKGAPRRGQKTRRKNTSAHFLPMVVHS
Sequence of Left-right determination factor 2 (Homo sapiens) (O00292 whole entry, looked up): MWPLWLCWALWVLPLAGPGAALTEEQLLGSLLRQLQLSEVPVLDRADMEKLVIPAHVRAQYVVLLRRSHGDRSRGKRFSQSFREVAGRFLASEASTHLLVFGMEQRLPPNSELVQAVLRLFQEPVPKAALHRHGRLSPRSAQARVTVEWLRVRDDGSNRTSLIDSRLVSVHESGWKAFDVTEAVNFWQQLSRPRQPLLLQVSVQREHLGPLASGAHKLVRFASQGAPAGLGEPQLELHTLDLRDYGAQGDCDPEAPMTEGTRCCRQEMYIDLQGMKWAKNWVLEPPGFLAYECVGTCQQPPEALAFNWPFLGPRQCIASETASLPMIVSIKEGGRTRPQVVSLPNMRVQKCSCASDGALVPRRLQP
Sequence of Epidermal growth factor receptor (Homo sapiens) (P00533 whole entry, looked up): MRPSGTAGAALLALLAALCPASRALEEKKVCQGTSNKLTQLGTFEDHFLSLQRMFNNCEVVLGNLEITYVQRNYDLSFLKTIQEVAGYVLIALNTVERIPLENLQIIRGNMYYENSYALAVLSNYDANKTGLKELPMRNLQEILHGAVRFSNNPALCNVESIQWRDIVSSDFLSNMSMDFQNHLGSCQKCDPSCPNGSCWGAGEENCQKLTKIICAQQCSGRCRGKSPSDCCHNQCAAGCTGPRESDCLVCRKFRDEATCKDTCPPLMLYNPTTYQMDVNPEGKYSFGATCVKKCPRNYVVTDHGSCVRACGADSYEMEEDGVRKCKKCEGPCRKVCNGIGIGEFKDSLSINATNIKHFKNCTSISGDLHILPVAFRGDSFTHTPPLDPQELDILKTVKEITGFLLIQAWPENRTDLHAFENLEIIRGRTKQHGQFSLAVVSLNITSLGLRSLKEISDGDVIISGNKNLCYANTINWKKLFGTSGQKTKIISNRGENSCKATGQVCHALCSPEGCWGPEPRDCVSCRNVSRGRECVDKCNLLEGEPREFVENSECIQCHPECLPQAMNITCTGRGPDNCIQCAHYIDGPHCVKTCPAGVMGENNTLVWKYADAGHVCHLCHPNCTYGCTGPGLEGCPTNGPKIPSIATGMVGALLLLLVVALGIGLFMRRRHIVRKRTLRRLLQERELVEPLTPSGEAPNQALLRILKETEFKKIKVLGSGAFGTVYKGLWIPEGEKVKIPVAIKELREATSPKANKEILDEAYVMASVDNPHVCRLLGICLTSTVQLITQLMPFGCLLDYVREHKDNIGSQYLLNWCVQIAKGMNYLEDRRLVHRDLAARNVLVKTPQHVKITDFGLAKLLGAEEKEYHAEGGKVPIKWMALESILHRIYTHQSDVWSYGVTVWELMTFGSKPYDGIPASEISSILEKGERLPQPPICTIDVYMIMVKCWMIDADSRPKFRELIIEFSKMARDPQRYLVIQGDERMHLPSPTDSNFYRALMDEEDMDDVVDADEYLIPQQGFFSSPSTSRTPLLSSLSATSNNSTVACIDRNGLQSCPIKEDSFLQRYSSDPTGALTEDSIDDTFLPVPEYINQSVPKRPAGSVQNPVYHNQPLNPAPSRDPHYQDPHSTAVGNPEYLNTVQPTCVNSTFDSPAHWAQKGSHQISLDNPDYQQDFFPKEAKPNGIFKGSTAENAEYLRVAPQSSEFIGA
Sequence of Torsin-1A-interacting protein 1 (Homo sapiens) (Q5JTV8 whole entry, looked up): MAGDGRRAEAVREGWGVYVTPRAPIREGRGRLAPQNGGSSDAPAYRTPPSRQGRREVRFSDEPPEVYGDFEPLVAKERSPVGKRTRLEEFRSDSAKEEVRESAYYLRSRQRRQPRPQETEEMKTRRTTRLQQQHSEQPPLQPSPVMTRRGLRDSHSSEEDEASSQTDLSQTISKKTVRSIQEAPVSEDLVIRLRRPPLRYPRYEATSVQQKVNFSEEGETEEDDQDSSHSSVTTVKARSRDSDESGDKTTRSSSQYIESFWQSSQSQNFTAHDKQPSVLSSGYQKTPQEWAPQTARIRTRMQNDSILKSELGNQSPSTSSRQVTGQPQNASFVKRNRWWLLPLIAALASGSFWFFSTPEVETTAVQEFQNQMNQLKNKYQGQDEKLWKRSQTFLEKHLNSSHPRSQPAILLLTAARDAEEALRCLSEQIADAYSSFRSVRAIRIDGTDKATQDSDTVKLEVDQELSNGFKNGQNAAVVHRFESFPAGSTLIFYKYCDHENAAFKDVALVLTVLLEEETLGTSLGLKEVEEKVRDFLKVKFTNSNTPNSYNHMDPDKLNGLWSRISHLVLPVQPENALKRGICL

SMILES | composite z-score [1] | composite z-score [2] | composite z-score [3] | z-score [4] | composite z-score [5] | composite z-score [6] | composite z-score [7] | composite z-score [8] | composite z-score [9] | composite z-score [10] | composite z-score [11] | z-score [12] | composite z-score [13] | composite z-score [14] | composite z-score [15] | composite z-score [16] | composite z-score [17] | composite z-score [18] | composite z-score [19] | composite z-score [20]
O=C1OCCC=C[C@H]2OC34C=CCN(Cc5ccccc5)C(=O)[C@H]3N(CCO)C(=O)[C@@H]4C12 (stereo not given in full) | -0.37 | -0.273 | 0.0184 | -2.82 (inactive) | -0.835 | -0.958 | -0.844 | -0.376 | -0.46 | 1.02 | -0.936 | -1.23 | -0.591 | -0.675 | 0.681 | -0.248 | -0.276 | -0.224 | -0.18 | -2.01
COC(=O)Cn1c(C(=O)N2CCCC2)cc2c1C[C@H]1CN(C(=O)c3ccccc3)[C@@](Cc3ccc(OC)cc3)(C(=O)OC)[C@@H]21 | 0.41 | 1.37 | 1.1 | -1.76 (inactive) | 0.388 | 0.203 | 0.559 | 0.348 | -0.467 | 1.04 | 1.44 | -1.21 | -0.304 | 1.55 | 0.367 | 0.129 | 0.593 | 1.83 | 0.478 | 0.841
COc1ccc(NN2C(C(O)c3cc(OC)c(OC)c(OC)c3)C=CC3C(=O)N(C4CCCCC4)C(=O)C32)cc1 (stereo not given) | 0.573 | 1.16 | 1.31 | -0.617 (inactive) | 0.672 | 1.04 | -0.187 | 0.563 | -0.61 | 0.973 | 1.22 | -1.92 | -0.346 | 1.58 | 0.509 | 0.114 | -0.226 | 0.273 | 0.479 | 1.96
CC(C)=C1C(=O)C(c2ccccc2)=C2CN3C(=O)N(CCc4ccccc4)C(=O)[C@]3(Cc3ccccc3)[C@H]21 | -0.34 | 0.809 | 1.25 | 0.514 (inactive) | -0.316 | -0.121 | -0.972 | -0.356 | -1.86 | 0.64 | -1.85 | 0.219 | -1.54 | 1.31 | 0.197 | -0.0384 | 0.251 | -0.408 | -0.0829 | -0.496
COC(=O)[C@@]1(Cc2ccccc2)[C@H]2c3cc(C(=O)N4CCCC4)n(CCN4CNCC4=O)c3C[C@H]2CN1C(=O)c1ccccc1 | 0.0939 | 0.862 | 0.904 | 2.52 (inactive) | 0.0557 | 0.77 | 0.0908 | 0.47 | -0.292 | 1.05 | 0.871 | -0.857 | 0.172 | 1.91 | 0.265 | -0.0519 | -0.288 | -0.197 | 0.911 | 0.98
